Hits are enriched below; roughly 2.8% of the tested compounds scored in any of these assays.
HIF-2a inh = inhibitors of HIF-2a. 786-0 RCC cells HIF-2a reporter, luciferase luminescence, overnight. inhibition, % at 18.8 µM. 360,000 compounds, 0.72% hits. AID 624352;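 active means inhibition of the luminescence signal of 40% or more relative to plate controls, in a single-dose primary screen at 18.75 µM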
Shn3 3UTR inh = reduces Shn3 3'UTR luciferase signal in osteoblasts; Clone20 osteoblast Shn3 3'UTR firefly luciferase, 24 h; inhibition, % at 12.5 µM; 360,000 compounds, 0.52% hits; AID 588674;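 active means mean inhibition of at least 75% with every replicate also reaching 75%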;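 further: 0% = median of neutral control wells and 100% = pilot-screen positive control compound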
MITF TRPM1 inh = inhibitors of MITF-driven TRPM1 promoter in melanoma cells; inhibition, % at 12.5 µM; 330,000 compounds, 0.83% hits; SK-MEL-5 TRPM1 promoter luciferase, 24 h;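 active means mean inhibition across replicates of 60% or more, whatever share of single replicates reaches that level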
Peg3 prom inh = inhibitors of Peg3 promoter; 360,000 compounds, 1.7% hits; inhibition, % at 20 µM; AID 588405; HeLa PEG-Prom luciferase reporter, luminescence, overnight;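 active means inhibition of at least 50% at 20 µM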
PAX8 inh HTS = inhibitors of PAX8 transcriptional activity in RMG-I cells | inhibition, % at 12.6 µM | 360,000 compounds, 1.2% hits | RMG-I TPO-luciferase reporter, SteadyGlo, 24 h;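 active means mean replicate inhibition at least 60% with every replicate also reaching 60%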;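 further: luciferase light reporting Pax8 driven TPO promoter activity; plate controls were median of neutral control wells for no effect and mitoxantrone controls for full effect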
EBV LMP1 NFkB = Epstein-Barr LMP1 NF-kappaB reporter inhibition; LMP1-induced NF-kappaB luciferase reporter cells, luminescence; inhibition, % at 12.5 µM; 350,000 compounds, 0.69% hits; AID 504558; in the data active means inhibition above about 41%;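 further: 0% = neutral control wells and 100% = reference inhibitor control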
An asterisk follows results filed as active; ? = inconclusive; . = no result shown.

SMILES | HIF-2a inh | Shn3 3UTR inh | MITF TRPM1 inh | Peg3 prom inh | PAX8 inh HTS | EBV LMP1 NFkB
COC(=O)C[C@@H]1CC[C@H](NS(=O)(=O)c2ccc(OC)cc2)[C@H](CO)O1 | . | . | . | . | -7 | .
CC(=O)Nc1ccc(-c2csc(N/N=C\c3ccncc3)n2)cc1 | -90 | -12 | . | -22 | 13 | .
COc1ccc(CNC(=O)c2c(N)n(CCCN3CCOCC3)c3nc4ccccc4nc23)cc1 | -12 | -12 | -3 | 70* | . | -5
COc1ccc(S(=O)(=O)N[C@H]2C=C[C@H](CC(=O)N3CCN(c4ccccc4)CC3)O[C@@H]2CO)cc1 | . | . | . | . | 17 | .
Cc1nnc(N2CCCC(C(=O)NCc3cccc(F)c3)C2)c2nn(-c3ccccc3)c(C)c12 (centres undefined) | 1 | 47 | 30 | 19 | 65* | 7
COc1ccc(-c2noc(CCCCC(=O)N3CCN(c4cc(C)ccc4C)CC3)n2)cc1 | 13 | 92* | 53 | -7 | 41 | 37
C[C@H](CO)N1C[C@H](C)[C@@H](CN(C)Cc2ccc(C(=O)O)cc2)OCCCC[C@H](C)Oc2ccc(NC(=O)CCCN(C)C)cc2C1=O | . | . | . | . | -50 | .
O=C(N/N=C/c1ccccn1)c1cc(-c2ccc(Cl)cc2)nc2ccccc12 | -11 | 79 | 81* | -71 | 11 | 11
C[C@@H]1CCCCO[C@@H](CN(C)Cc2ccc3c(c2)OCO3)[C@@H](C)CN([C@H](C)CO)C(=O)c2cc(NS(C)(=O)=O)ccc2O1 | . | . | . | . | -10 | .
Nc1cc2c(cc1Br)-c1c(C(=O)O)cccc1C2O (centres undefined) | 5 | 86* | -14 | -4 | 9 | 23
C[C@H](CO)N1C[C@H](C)[C@H](CN(C)C(=O)Nc2ccc(F)cc2)OCCCC[C@H](C)Oc2ccc(NC(=O)c3ccncc3)cc2C1=O | . | . | . | . | 3 | .
CCOc1ccccc1N(CC(=O)N1CCCC1)S(C)(=O)=O | 21 | -12 | 3 | 14 | 14 | 49*
Oc1cc(NCCN2CCOCC2)cc2cccnc12 | 5 | -8 | ? | 20 | ? | 11
CC(Oc1ccccc1)C(=O)Nc1nc2c(s1)C(=O)CC(C)(C)C2 (centres undefined) | -8 | 6 | -15 | -1 | . | -2
Cc1ccc(NC(=O)Cn2c(-c3ccc(F)cc3)cnc2SCC(=O)Nc2c(C)cccc2C)cc1 | 10 | 58 | 5 | 76* | -5 | -33
COc1cccc(-c2cnc3c(NC=O)cc(-c4cccc(NC(C)=O)c4)cn23)c1 | -25 | 5 | . | 48 | 12 | .
COc1ccc(-c2cc3nc[nH]c(=O)c3s2)cc1 | -150 | -34 | -26 | -195 | . | -9
CN1[C@H](C(=O)N2CCc3ccccc3C2)[C@@H](CO)[C@@H]2Cn3c(ccc(-c4ccccc4)c3=O)[C@@H]21 | . | . | . | . | 68* | .
C[C@@H]1CN([C@H](C)CO)C(=O)c2cccc(NC(=O)Nc3ccc(C(F)(F)F)cc3)c2O[C@H]1CN(C)C(=O)Nc1ccc2c(c1)OCO2 | . | . | . | . | 23 | .
CCOC(=O)C1C(=O)C=C(c2ccc(C)cc2)CC1c1ccco1 (centres undefined) | -170 | -29 | -35 | -45 | -39 | 48*
Cc1cc(C(=O)CN2C(=O)C3CC=CCC3C2=O)c(C)n1-c1ccccc1 (centres undefined) | -94 | -110 | -37 | -228 | -107 | -8
CC(=NNc1nc2ccccc2s1)c1ccncn1 | -119 | 88* | 38 | -18 | 0 | 68*
O=C(N/N=C\c1cc(Cl)ccc1O)c1ccc(S(=O)(=O)N2CCCCC2)cc1 | 7 | 91* | 66* | 44 | 43 | 23
CC(C)NC(=O)N(C)C[C@@H]1Oc2ccc(NC(=O)CCCN(C)C)cc2C(=O)N([C@@H](C)CO)C[C@H]1C | . | . | . | . | -2 | .
CCC(NC(C)C)C(O)c1ccc(O)c2[nH]c(=O)ccc12 (centres undefined) | -3 | 10 | -1 | 7 | . | 74*
COc1cc(C2c3cc4c(cc3C3OC(=O)C2C3CO)OCO4)cc(OC)c1OC (centres undefined) | 24 | 16 | . | -1 | 76* | -2
CCC(COC(=O)c1ccccc1)Oc1cc(NCc2ccccc2)c2ncn(C(C)C)c2c1 (centres undefined) | 18 | -19 | 15 | 16 | 64* | -8
CN(C)C(=O)c1cccc(-c2ccc([C@@H]3[C@@H](CO)N4C(=O)CN(C(=O)C5CCCC5)C[C@H]34)cc2)c1 | . | . | . | . | -18 | .
CCOC(=O)N1CCN(S(=O)(=O)c2ccc(C(=O)NNc3nc4c(C)cccc4s3)cc2)CC1 | 23 | 41 | 20 | 50 | 81* | 92*
CN(C(=O)c1cnc(N2CCN(c3ncccn3)CC2)c2ccccc12)c1ccc(Cl)cc1 | 18 | 12 | -5 | 62* | . | -2
